Measured values: PubChem BioAssay AID1159580 (chemical genetic matrix, 2015)
Out of some 5,500 compounds screened, about 2,000 (36%) were called active. About 18% were inconclusive and are not listed. Cut-off read from the data, not from the text of the source: active = normalized growth mostly below about 0.91 (no sharp cut-off); inconclusive = no clear call, values can overlap the other calls; inactive = mostly above about 0.92. The list shows a part of the results.

Assay: chemical genetic growth profiling, strain panel (AID 1159580);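 note: tested at 20 µM; growth read once vehicle control cultures reached saturation at 30 °C; 1 = growth at the plate median or of vehicle wells; lower values mean less growth of the strain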
Conditions: S. cerevisiae deletion strains, growth OD

Measured: normalized growth

CC(=O)O[C@@H]1CC(=O)[C@@]2(C)C(CC(=O)[C@]3(C)C2CC[C@@]2(C)[C@H](c4ccoc4)OC(=O)C4OC423)C1(C)C (some centres undefined)
inactive: locus YBR021W, strain FUR4, active compounds read low 0.98 | locus YBR229C, strain ROT2, active compounds read low 0.991 | locus YCL029C, strain bik1, active compounds read low 1.01 | locus YDL035C, strain GPR1, active compounds read low 0.987 | locus YDL074C, strain BRE1, active compounds read low 0.976 | locus YDL101C, strain DUN1, active compounds read low 0.996 | locus YDL134C, strain PPH21, active compounds read low 1.01 | locus YDL185W, strain tfp1, active compounds read low 1.02 | locus YDL192W, strain arf1, active compounds read low 1.01 | locus YDR101C, strain arx1, active compounds read low 1 | locus YDR162C, strain NBP2, active compounds read low 1 | locus YDR318W, strain mcm21, active compounds read low 1 | locus YDR388W, active compounds read low 1.01 | locus YDR502C, strain sam2, active compounds read low 1 | locus YEL061C, strain CIN8, active compounds read low 0.998 | locus YER110C, active compounds read low 1.01 | locus YER155C, strain BEM2, active compounds read low 1 | locus YER167W, strain BCK2, active compounds read low 0.993 | locus YGL078C, strain dbp3, active compounds read low 1.01 | locus YGL086W, strain mad1, active compounds read low 1.01 | locus YGL248W, strain PDE1, active compounds read low 0.995 | locus YGR135W, strain pre9, active compounds read low 1 | locus YGR229C, strain SMI1, active compounds read low 0.988 | locus YGR252W, strain gcn5, active compounds read low 0.976 | locus YHR079C, strain IRE1 (second series), active compounds read low 1.01 | locus YHR094C, strain hxt1, active compounds read low 1 | locus YHR129C, strain ARP1, active compounds read low 1 | locus YHR200W, strain rpn10, active compounds read low 1 | locus YIL066C, strain RNR3, active compounds read low 1 | locus YIL073C, strain SPO22, active compounds read low 1.04 | locus YIL125W, strain kgd1, active compounds read low 1 | locus YIR030C, strain dcg1, active compounds read low 1.01 | locus YJL095W, strain BCK1, active compounds read low 0.963 | locus YJL134W, strain LCB3, active compounds read low 0.999 | locus YJL168C, strain set2, active compounds read low 1.01 | locus YJL187C, strain SWE1 (second series), active compounds read low 0.996 | locus YKL009W, strain mrt4, active compounds read low 1.01 | locus YKL068W, active compounds read low 1.01 | locus YKL085W, strain MDH1 (second series), active compounds read low 1.03 | locus YKL085W, strain MDH1, active compounds read low 1.03 | locus YKL190W, strain CNB1, active compounds read low 1 | locus YKR001C, strain vps1, active compounds read low 1.01 | locus YLR039C, strain RIC1, active compounds read low 1.02 | locus YLR058C, strain SHM2, active compounds read low 0.998 | locus YLR102C, strain apc9, active compounds read low 1.01 | locus YLR262C, strain YPT6, active compounds read low 1.05 | locus YLR268W, strain sec22, active compounds read low 0.998 | locus YLR371W, strain rom2, active compounds read low 1 | locus YLR418C, strain cdc73, active compounds read low 0.996 | locus YML016C, strain PPZ1, active compounds read low 1 | locus YML032C, strain rad52, active compounds read low 1.01 | locus YML124C, strain tub3, active compounds read low 1.01 | locus YMR078C, strain ctf18, active compounds read low 1.02 | locus YMR223W, strain ubp8, active compounds read low 1.01 | locus YMR307W, strain GAS1, active compounds read low 0.994 | locus YNL067W, strain RPL9B, active compounds read low 0.997 | locus YNL233W, strain BNI4, active compounds read low 0.993 | locus YNL250W, strain rad50, active compounds read low 1.04 | locus YNL271C, strain bni1, active compounds read low 1 | locus YNL298W, strain CLA4, active compounds read low 1.01 | locus YNL307C, strain MCK1, active compounds read low 1.03 | locus YNL322C, strain KRE1, active compounds read low 1 | locus YNR052C, strain pop2, active compounds read low 1.01 | locus YOL006C, strain TOP1, active compounds read low 0.912 | locus YOL012C, strain htz1 0.729 | locus YOL147C, strain pex11, active compounds read low 1 | locus YOR061W, strain CKA2, active compounds read low 1 | locus YOR069W, strain VPS5, active compounds read low 0.996 | locus YOR136W, strain idh2, active compounds read low 1.02 | locus YOR144C, strain elg1, active compounds read low 1.01 | locus YOR184W, strain ser1, active compounds read low 1.02 | locus YOR316C, strain cot1, active compounds read low 1.01 | locus YPL055C, strain LGE1, active compounds read low 0.989 | locus YPL241C, strain CIN2, active compounds read low 0.997 | locus YPR119W, strain clb2, active compounds read low 1.02 | locus YPR141C, strain kar3, active compounds read low 1.01 | locus YPR163C, strain tif3, active compounds read low 1.01 | locus YPR167C, strain met16, active compounds read low 1.02 | strain wtn01, active compounds read low 1.01
